Reference: ChEMBL document CHEMBL1961873, “Compounds: GSK PKIS; Assays: Nanosyn kinase panel” (2012)

Experiments:
[1] = test system: Proto-oncogene tyrosine-protein kinase receptor Ret (Homo sapiens), P07949 [Y791F]; conditions: at 1 µM
[2] = molecular target: Macrophage-stimulating protein receptor (Homo sapiens) (UniProt Q04912); conditions: at 0.1 µM
[3] = molecular target: Macrophage-stimulating protein receptor (Homo sapiens) (UniProt Q04912); conditions: at 1 µM
[4] = molecular target: Proto-oncogene tyrosine-protein kinase ROS (Homo sapiens) (UniProt P08922); conditions: at 0.1 µM
[5] = molecular target: Proto-oncogene tyrosine-protein kinase ROS (Homo sapiens) (UniProt P08922); conditions: at 1 µM
[6] = molecular target: Proto-oncogene tyrosine-protein kinase Src (Homo sapiens) (UniProt P12931); conditions: at 0.1 µM
[7] = molecular target: Proto-oncogene tyrosine-protein kinase Src (Homo sapiens) (UniProt P12931); conditions: at 1 µM
[8] = molecular target: Tyrosine-protein kinase Srms (Homo sapiens) (UniProt Q9H3Y6); conditions: at 0.1 µM
[9] = molecular target: Tyrosine-protein kinase Srms (Homo sapiens) (UniProt Q9H3Y6); conditions: at 1 µM
[10] = molecular target: Tyrosine-protein kinase SYK (Homo sapiens) (UniProt P43405); conditions: at 0.1 µM
[11] = molecular target: Tyrosine-protein kinase SYK (Homo sapiens) (UniProt P43405); conditions: at 1 µM
[12] = molecular target: T1, Tyrosine-protein kinase Tec (Homo sapiens) (UniProt P42680); conditions: at 0.1 µM
T1 sequence (whole entry): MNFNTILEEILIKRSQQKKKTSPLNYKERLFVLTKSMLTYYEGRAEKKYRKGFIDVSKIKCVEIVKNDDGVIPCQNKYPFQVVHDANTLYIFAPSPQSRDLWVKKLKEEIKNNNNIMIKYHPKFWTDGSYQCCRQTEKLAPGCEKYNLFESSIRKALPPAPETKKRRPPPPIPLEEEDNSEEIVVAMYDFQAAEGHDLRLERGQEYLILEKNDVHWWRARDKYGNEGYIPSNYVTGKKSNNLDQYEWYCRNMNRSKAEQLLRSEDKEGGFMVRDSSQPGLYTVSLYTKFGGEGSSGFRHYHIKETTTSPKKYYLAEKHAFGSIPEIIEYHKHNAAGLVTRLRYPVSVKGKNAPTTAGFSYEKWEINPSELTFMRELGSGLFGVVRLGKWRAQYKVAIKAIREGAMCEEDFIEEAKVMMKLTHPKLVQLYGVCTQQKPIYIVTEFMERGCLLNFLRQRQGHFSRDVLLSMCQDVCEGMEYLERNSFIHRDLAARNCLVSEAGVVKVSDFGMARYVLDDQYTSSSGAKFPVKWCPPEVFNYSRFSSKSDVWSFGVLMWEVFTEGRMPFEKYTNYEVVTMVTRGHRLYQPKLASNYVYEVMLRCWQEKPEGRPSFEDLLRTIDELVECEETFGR

[13] = molecular target: T1, Tyrosine-protein kinase Tec (Homo sapiens); conditions: at 1 µM
[14] = molecular target: Angiopoietin-1 receptor (Homo sapiens) (UniProt Q02763); conditions: at 0.1 µM
[15] = molecular target: Angiopoietin-1 receptor (Homo sapiens) (UniProt Q02763); conditions: at 1 µM
[16] = molecular target: T2, Non-receptor tyrosine-protein kinase TNK1 (Homo sapiens) (UniProt Q13470); conditions: at 1 µM
T2 sequence (whole entry): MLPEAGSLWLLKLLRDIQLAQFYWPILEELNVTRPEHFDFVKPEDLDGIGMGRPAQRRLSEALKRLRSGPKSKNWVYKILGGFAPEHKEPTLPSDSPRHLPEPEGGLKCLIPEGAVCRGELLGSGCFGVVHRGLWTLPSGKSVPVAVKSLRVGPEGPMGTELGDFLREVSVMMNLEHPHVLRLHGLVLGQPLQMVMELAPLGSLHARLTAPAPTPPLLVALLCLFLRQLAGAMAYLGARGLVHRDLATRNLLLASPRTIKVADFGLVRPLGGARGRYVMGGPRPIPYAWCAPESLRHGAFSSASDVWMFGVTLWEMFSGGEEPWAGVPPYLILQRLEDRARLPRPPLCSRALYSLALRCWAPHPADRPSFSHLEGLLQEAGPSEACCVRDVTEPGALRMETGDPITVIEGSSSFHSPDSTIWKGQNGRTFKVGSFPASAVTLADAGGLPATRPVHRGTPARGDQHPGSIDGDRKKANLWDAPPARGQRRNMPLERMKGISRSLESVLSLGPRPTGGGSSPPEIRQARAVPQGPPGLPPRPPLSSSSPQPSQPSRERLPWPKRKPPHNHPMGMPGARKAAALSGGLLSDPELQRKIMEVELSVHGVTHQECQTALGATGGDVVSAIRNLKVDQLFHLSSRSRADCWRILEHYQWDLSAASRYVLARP

[17] = molecular target: Activated CDC42 kinase 1 (Homo sapiens) (UniProt Q07912); conditions: at 0.1 µM
[18] = molecular target: Activated CDC42 kinase 1 (Homo sapiens) (UniProt Q07912); conditions: at 1 µM
[19] = molecular target: High affinity nerve growth factor receptor (Homo sapiens) (UniProt P04629); conditions: at 0.1 µM;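 further: each value is a mean of replicate percent inhibition readings against TRKA kinase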
[20] = molecular target: T2, Non-receptor tyrosine-protein kinase TNK1 (Homo sapiens); conditions: at 0.1 µM

Proto-oncogene tyrosine-protein kinase receptor Ret (Homo sapiens), P07949 [Y791F], sequence (P07949 whole entry Y791F): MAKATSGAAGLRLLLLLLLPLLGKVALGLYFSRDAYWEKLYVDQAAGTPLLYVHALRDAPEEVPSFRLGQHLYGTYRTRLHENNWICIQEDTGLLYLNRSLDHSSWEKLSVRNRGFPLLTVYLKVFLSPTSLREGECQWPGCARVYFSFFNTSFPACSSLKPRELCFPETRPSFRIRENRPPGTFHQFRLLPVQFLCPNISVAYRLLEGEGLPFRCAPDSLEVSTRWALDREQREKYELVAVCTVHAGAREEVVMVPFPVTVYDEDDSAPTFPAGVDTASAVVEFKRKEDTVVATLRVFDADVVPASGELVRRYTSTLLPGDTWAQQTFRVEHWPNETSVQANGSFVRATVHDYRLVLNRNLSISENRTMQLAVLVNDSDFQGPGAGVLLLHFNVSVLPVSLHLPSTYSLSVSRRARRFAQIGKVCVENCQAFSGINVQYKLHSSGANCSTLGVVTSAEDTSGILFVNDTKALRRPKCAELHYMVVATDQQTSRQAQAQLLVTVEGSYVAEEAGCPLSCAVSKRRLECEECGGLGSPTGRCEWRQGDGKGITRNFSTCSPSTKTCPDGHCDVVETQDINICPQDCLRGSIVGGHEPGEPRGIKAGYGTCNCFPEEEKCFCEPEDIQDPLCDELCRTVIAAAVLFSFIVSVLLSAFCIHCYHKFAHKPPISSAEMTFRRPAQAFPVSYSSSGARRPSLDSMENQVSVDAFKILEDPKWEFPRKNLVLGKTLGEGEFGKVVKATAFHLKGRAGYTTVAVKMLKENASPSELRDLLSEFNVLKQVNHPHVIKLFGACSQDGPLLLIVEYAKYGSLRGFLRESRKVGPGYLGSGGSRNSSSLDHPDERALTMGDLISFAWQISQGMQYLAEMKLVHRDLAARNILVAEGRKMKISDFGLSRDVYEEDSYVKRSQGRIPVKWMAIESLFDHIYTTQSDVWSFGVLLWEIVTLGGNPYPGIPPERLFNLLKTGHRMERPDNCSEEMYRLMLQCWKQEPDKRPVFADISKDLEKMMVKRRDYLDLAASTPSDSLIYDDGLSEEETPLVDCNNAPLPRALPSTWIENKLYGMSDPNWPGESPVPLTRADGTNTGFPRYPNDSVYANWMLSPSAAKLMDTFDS
Angiopoietin-1 receptor (Homo sapiens), sequence (Q02763 whole entry): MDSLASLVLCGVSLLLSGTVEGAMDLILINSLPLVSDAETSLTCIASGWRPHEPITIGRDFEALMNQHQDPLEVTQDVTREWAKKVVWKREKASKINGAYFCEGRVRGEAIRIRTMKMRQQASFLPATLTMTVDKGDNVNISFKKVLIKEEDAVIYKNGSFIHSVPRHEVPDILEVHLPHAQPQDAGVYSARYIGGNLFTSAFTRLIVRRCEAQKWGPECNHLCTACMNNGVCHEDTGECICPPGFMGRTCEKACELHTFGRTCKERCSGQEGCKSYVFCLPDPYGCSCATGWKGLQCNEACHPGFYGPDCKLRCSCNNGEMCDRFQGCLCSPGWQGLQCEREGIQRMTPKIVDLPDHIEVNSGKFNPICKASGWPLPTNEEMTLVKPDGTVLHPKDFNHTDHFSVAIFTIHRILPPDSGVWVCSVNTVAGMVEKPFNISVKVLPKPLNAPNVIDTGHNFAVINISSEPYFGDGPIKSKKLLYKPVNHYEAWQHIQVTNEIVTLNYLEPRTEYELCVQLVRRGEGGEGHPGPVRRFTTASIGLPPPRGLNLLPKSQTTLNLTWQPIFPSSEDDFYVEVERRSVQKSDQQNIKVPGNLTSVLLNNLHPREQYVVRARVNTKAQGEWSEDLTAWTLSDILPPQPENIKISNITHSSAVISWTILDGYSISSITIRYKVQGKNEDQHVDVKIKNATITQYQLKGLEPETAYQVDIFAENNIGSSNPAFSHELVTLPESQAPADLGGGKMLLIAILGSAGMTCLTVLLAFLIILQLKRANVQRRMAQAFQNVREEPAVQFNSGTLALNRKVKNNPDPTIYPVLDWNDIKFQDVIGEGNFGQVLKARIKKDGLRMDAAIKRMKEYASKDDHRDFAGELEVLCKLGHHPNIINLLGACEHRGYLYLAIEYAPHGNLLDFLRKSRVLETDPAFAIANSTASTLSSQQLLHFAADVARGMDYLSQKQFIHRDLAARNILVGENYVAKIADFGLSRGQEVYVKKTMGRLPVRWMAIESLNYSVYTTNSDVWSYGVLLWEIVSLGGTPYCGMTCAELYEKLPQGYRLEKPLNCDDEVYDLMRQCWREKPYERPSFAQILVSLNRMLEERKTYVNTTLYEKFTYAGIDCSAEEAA
Macrophage-stimulating protein receptor (Homo sapiens), sequence (Q04912 25-304 limits assumed): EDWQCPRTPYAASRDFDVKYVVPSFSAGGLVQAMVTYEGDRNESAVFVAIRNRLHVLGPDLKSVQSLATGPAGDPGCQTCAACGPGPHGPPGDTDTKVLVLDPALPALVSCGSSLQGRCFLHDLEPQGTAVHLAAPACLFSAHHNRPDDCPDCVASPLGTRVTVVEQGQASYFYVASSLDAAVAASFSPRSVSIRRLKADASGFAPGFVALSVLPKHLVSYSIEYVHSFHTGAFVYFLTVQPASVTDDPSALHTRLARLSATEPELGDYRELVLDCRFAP
Macrophage-stimulating protein receptor (Homo sapiens), sequence (Q04912 310-1400 limits assumed): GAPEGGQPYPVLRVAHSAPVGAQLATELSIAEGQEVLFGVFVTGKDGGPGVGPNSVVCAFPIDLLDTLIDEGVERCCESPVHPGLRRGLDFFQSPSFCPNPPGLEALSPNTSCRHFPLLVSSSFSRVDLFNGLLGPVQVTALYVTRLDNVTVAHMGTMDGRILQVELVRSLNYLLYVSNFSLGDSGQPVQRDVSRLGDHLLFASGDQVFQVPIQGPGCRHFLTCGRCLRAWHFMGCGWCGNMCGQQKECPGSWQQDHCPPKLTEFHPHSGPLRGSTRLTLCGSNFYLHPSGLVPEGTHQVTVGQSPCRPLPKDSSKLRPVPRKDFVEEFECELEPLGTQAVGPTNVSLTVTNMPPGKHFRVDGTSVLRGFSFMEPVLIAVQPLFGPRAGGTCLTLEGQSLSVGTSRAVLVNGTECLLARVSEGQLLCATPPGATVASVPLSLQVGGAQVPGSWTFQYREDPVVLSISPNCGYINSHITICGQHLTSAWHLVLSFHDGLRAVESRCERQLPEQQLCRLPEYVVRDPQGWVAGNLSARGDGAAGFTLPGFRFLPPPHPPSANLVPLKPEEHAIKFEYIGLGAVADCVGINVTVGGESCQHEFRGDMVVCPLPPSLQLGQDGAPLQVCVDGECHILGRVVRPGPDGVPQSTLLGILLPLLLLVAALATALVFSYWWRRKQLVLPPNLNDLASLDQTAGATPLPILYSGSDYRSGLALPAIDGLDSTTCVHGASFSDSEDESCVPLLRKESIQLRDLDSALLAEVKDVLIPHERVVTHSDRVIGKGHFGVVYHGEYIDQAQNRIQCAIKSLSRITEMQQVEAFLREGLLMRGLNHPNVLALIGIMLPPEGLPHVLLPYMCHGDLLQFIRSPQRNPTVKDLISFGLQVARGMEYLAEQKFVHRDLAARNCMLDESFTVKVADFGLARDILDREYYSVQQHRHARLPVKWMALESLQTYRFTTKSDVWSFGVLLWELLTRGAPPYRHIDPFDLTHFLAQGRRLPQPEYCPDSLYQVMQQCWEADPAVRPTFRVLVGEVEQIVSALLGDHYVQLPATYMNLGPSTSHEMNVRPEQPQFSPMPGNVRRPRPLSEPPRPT
Activated CDC42 kinase 1 (Homo sapiens), sequence (Q07912 whole entry, looked up): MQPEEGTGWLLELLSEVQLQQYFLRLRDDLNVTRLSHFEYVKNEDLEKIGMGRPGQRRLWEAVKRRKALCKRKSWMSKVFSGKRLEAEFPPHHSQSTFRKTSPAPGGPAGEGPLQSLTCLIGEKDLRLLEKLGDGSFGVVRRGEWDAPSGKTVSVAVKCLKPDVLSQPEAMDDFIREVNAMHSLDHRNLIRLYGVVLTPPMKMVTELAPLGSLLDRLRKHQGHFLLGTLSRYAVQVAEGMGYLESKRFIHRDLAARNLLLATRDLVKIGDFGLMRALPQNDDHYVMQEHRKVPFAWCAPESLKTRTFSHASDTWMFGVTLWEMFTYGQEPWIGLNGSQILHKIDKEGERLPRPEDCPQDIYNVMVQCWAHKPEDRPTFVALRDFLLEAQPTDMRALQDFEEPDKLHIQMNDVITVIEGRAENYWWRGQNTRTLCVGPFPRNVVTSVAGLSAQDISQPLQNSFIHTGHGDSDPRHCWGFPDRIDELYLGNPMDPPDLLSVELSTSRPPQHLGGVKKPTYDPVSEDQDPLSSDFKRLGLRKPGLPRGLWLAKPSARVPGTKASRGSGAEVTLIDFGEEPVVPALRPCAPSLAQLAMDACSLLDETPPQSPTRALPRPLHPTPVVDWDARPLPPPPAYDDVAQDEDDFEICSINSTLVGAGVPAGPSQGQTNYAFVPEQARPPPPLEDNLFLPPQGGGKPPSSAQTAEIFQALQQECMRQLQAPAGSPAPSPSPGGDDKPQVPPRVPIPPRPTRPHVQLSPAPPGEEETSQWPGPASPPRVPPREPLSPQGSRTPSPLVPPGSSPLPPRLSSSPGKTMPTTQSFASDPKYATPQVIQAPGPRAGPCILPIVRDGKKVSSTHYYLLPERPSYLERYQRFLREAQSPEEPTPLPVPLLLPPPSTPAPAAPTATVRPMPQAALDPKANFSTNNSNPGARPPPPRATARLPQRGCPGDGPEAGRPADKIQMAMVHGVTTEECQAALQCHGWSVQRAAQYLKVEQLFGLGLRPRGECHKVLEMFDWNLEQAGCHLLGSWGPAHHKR

Structure (SMILES)	inhibition [1] [%]	inhibition [2] [%]	inhibition [3] [%]	inhibition [4] [%]	inhibition [5] [%]	inhibition [6] [%]	inhibition [7] [%]	inhibition [8] [%]	inhibition [9] [%]	inhibition [10] [%]	inhibition [11] [%]	inhibition [12] [%]	inhibition [13] [%]	inhibition [14] [%]	inhibition [15] [%]	inhibition [16] [%]	inhibition [17] [%]	inhibition [18] [%]	inhibition [19] [%]	inhibition [20] [%]
COc1cc(C=NNc2ncnc3c2cnn3Cc2ccccc2)ccc1O	28.4	-1.32	12.5	2.7	16.4	31.2	76.5	-0.22	4.66	4.57	-4.26	-0.99	16.4	3.65	31.7	-2.22	-1.7	0.03	-2.9	
Fc1ccc(-c2ncn(C3CCNCC3)c2-c2ccnc(Oc3ccccc3)n2)cc1	4.13		-0.69	2.25	4.83	1.52	2.45	-0.96	-0.16	2.45	0.47	-3.67	-1.69	-0.49	1.7	1.01	-0.4	0.06	1.92	0.27
CCn1c(-c2nonc2N)nc2c(C#CCN)ncc(OCCCN)c21	15.8	-2.05	-3.31	3.3	4.46	-2.04	-4.29	1.1	1.96	8.99	-0.1	-2.6	-1.5	0.84	-0.39	10.6	-0.12	0.81	-3.88	2.24
CCn1c(-c2nonc2N)nc2c(C#CC(C)(C)O)ncc(OCC3CCNCC3)c21	33.5	0.01	7.68	3.89	5.45	-0.03	8.65	0.75	1.57	0.62	-0.6	-0.71	0.43	0.65	3.85	10.6	0.81	1.2	3.1	1.75
CCn1c(-c2nonc2N)nc2c(C#CC(C)(C)O)ncc(OC[C@@H]3CCCN3)c21	28.5	1.97	-2.78	-0.22	0.45	-0.2	-2.58	1.63	0.87	-0.6	-4.11	0.03	1.67	-0.35	4.39	1.67	-0.73	-0.46	-2.99	2.04
Nc1nonc1-c1nc2cnccc2n1C1CCCCC1	13.2	13.1	-1.49	5.33	35.9	1.24	-1.17	1.53	2.59	3.45	-0.01	-0.6	1.22	1.78	3.18	20.8	-1.67	-1.55	-1.55	-1.33
NS(=O)(=O)c1ccc(N/C=C2\C(=O)Nc3ccc4ncsc4c32)cc1	69	7.83	39.2	6.11	17	12.2	42.9	-3.95	-1.72	-2.47	-8.48	1.96	10.6	0.38	10.4	37.8	0.75	1.83	9.04	6.89
NC(=O)c1sc(-n2cnc3cc(C(F)(F)F)ccc32)cc1OCc1ccccc1Br	7.07	0.35	-1.59	4.23	5.52	3.37	2.02	0.27	0.76	0.79	1.46	1.68	3.28	2.07	3.72	5.51	0.49	1.45	-0.62	1.72
NS(=O)(=O)c1ccc(-c2ccc3c(NC(=O)C4CC4)n[nH]c3c2)cc1	5.85	5.07	8.99	1.18	2.15	1.32	4.59	-2.44	-0.4	-0.58	-2.49	4.93	10.3	1.08	6.97	4.7	1.28	1.95	3.82	2.11
COc1cc2c(cc1Nc1nc(Nc3ccsc3C(N)=O)c3cc[nH]c3n1)N(C(=O)CN(C)C)CCC2	7.35	2.97	11.5	82.1	82.1	8.11	6.64	5.79	3.93	10.9	11.2	-0.19	4.36	6.04	10.5	80.2	0.24	13.2		32.3
COc1cccc(-n2ncc3c(N/N=C/c4ccncc4)ncnc32)c1	65.9	12.4	60.9	10.2	76	49.1	87.3	1.22	14.3	-2.07	9.95	6.13	17.2	6.02	37.5	52.3	2.06	9.3	3.46	10.1
Cc1cc(-c2ccco2)cc(C)c1/C=C/c1cncc(-c2nn[nH]n2)c1	2.75	1.68	-0.11	2.71	3.62	2.38	2.91	0.76	3.61	0.05	-0.41	-0.18	4.27	2.4	5.27	75.2	0.58	3.5	-2.1	14.2
CCn1c(-c2nonc2N)nc2c(C#CC(C)(C)O)nc(O[C@@H](CN)c3ccccc3)cc21	80.3	1.9	3.42	2.61	11.1	2.84	20.9	4.6	0.15	1.9	0.56	0.79	5.82	2.63	11.4	-3.26	-0.88	-1.74	-3.19	-3.17
COc1cccc(COc2cc(-n3cnc4ccccc43)sc2C(N)=O)c1	11.6	-1.15	1.23	1.62	3.74	-0.77	-2.52	-2.46	-1.46	-0.33	-4.12	-0.82	0.59	-1.48	3.47	12.1	-0.46	0.57	-2.49	0.87
